According to PubChem BioAssay:
The source made the active and inactive calls.

Columns and labels:
[1] = optical density shifts of acrAB sulA E. coli – strain DRC41, OD650, 48 h, E. coli filamentation inducer project, primary screen (AID 1152); conditions: higher = more signal, called active from +8 up or from −8 down;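 further: E. coli MC1000 strain DRC41 lacking acrAB efflux pump and sulA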
[2] = probe aLefty1 binding on compound microarray – biochemical, small-molecule microarray, 635/667 nm fluorescence, primary screen (AID 1153); conditions: higher = more signal;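 further: score merges spot fluorescence with signal-to-noise ratio from the scanned slide images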
[3] = plasmodial surface anion channel blockers, osmotic lysis – cell-based, P. falciparum Indochina, OD700, 1 h, primary screen (AID 1154); conditions: P. falciparum Indochina infected RBC osmotic lysis, higher = more signal, called active from +8 up or from −8 down
[4] = plasmodial surface anion channel blockers, osmotic lysis – cell-based, P. falciparum Indochina, OD700, 2 h, primary screen (AID 1155);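 further: lysis reports solute entry through the parasite surface anion channel PSAC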; conditions: P. falciparum Indochina infected erythrocytes, higher = more signal, called active from +8 up or from −8 down
[5] = changes in parasitized red cell lysis, either direction – P. falciparum Indochina, OD700, 3 h, PSAC antagonist project, primary screen (AID 1156); conditions: P. falciparum-infected erythrocytes, osmotic lysis, higher = more signal, called active from +8 up or from −8 down
[6] = plasmodial surface anion channel blockers, osmotic lysis – cell-based, P. falciparum Indochina, OD700, 18 h, primary screen (AID 1157); conditions: P. falciparum Indochina infected erythrocytes, osmotic lysis OD700, 18 h; higher = more signal, called active from +8 up or from −8 down
[7] = S6 kinase pathway phospho-S6 level changes – cell-based, A549, cytoblot, luminescence, serum-stimulated, primary screen (AID 1158); conditions: 5 h, higher = more signal;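 further: serum-stimulated A549 lung adenocarcinoma cells; signal is phosphorylated S6 detected by cytoblot immunostaining with HRP secondary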
[8] = target: NADPH oxidase 2 (Homo sapiens) (UniProt P04839); assay: compounds shifting NOX2 Amplex Red fluorescence – cell-based, HEK293-NOX2, PMA-stimulated, NOX inhibitor project, primary screen (AID 1159); conditions: 45 min, higher = more signal, called active from +8 up or from −8 down; further: test concentration not given here
NADPH oxidase 2 (Homo sapiens), sequence (P04839 whole entry, looked up): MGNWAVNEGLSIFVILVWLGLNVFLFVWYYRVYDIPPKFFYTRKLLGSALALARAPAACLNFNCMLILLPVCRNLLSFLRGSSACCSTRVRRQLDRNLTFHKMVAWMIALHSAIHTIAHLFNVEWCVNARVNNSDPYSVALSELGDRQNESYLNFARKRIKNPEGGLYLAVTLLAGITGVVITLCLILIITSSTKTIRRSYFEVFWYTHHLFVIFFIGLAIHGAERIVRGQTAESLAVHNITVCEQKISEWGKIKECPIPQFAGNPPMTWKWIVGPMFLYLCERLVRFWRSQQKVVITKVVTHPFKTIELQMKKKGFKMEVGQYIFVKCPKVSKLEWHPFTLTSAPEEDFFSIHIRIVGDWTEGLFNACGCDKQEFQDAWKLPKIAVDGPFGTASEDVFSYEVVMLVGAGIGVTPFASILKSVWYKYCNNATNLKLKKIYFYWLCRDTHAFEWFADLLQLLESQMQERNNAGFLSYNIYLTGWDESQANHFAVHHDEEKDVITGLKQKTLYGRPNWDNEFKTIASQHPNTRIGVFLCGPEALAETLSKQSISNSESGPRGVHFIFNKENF

[9] = target: NADPH oxidase 4 (Homo sapiens) (UniProt Q9NPH5); assay: compounds shifting NOX4 Amplex Red fluorescence – cell-based, HEK293-NOX4, tetracycline-induced, NOX inhibitor project, primary screen (AID 1160); conditions: HEK293-NOX4, Amplex Red H2O2 fluorescence, 45 min; higher = more signal, called active from +8 up or from −8 down
NADPH oxidase 4 (Homo sapiens), sequence (Q9NPH5 whole entry, looked up): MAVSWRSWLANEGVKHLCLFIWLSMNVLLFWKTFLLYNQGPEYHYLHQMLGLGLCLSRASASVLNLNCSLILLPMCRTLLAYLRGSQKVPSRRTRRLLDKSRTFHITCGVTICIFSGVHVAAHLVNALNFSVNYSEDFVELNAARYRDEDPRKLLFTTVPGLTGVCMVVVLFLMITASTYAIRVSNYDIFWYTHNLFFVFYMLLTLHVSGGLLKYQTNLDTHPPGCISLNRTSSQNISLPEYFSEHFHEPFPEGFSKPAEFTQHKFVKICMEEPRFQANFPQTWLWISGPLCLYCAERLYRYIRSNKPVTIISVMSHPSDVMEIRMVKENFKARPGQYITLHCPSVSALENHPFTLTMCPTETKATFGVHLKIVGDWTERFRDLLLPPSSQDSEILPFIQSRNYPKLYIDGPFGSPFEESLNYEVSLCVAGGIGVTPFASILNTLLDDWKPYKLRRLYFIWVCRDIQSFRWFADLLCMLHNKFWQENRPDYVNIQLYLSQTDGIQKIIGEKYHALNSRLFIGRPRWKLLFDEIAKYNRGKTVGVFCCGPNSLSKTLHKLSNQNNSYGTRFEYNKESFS

[10] = target: NADPH oxidase 5 (Homo sapiens) (UniProt Q96PH1); assay: compounds shifting NOX5 Amplex Red fluorescence – cell-based, HEK293-NOX5, NOX inhibitor project, primary screen (AID 1161); conditions: HEK293-NOX5, ionomycin, 45 min, higher = more signal
NADPH oxidase 5 (Homo sapiens), sequence (Q96PH1 whole entry, looked up): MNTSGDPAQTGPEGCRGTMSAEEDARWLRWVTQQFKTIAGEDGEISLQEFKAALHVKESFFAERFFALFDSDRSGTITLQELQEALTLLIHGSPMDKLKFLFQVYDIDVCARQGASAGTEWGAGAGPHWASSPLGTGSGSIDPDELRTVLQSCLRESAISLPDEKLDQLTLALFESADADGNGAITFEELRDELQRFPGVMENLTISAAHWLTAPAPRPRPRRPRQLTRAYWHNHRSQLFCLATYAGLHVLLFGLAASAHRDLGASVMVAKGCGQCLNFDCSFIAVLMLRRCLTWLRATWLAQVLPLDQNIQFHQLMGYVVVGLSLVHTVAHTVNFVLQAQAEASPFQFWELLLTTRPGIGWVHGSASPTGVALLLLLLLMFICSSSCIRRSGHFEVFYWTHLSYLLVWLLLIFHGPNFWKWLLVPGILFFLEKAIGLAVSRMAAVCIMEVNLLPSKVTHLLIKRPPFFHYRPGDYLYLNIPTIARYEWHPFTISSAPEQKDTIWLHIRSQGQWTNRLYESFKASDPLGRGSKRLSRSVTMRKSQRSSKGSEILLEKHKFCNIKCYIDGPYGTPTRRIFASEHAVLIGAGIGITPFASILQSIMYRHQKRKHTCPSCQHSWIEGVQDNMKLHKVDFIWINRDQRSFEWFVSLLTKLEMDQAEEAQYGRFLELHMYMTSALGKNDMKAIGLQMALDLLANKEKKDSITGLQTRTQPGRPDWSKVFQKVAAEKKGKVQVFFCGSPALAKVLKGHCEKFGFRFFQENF

SMILES | z-score [1] | composite z-score [2] | z-score [3] | z-score [4] | z-score [5] | z-score [6] | z-score [7] | z-score [8] | z-score [9] | z-score [10]
C=C(C(=O)CC[C@@H](OC(=O)c1ccccc1-c1ccccc1C(=O)O)c1ccc(OCCO)cc1)C(C)C | -0.383 (inactive) | 0.312 | 13.6 (active) | 1.37 (inactive) | 1.2 (inactive) | 0.405 (inactive) | -0.26 | 1.43 (inactive) | 0.123 (inactive) | -1.3
O=C1N(Cc2ccccc2)c2ccccc2C[C@@]12N=C(c1ccc(OCCCO)cc1)O[C@H]2c1ccccc1 | -1.12 (inactive) | 0.383 | 10.8 (active) | 2.67 (inactive) | 3.39 (inactive) | 1.03 (inactive) | 0.075 | 1.92 (inactive) | 0.112 (inactive) | -1.67
O=C1O[C@@H](c2ccccc2)[C@@H](c2ccccc2)N2[C@@H](c3ccc(OCCO)cc3)[C@]3(C(=O)Nc4ccc(C#CC5=CCCCC5)cc43)[C@@H](C(=O)Nc3nc4ccccc4s3)[C@H]12 | -0.558 (inactive) | -0.0857 | 1.88 (inactive) | 2.03 (inactive) | 1.92 (inactive) | 2.11 (inactive) | -0.579 | 1.01 (inactive) | -0.188 (inactive) | 0.0226
CN(C)CCCC[C@@H]1NC(=O)[C@H]2C[C@@H](C(=O)NCCCCCCNC(=O)CS)[C@@H](c3cccc(OCCO)c3)N2C1=O | -0.175 (inactive) | -0.139 | 2.29 (inactive) | 0.677 (inactive) | 1.26 (inactive) | 0.228 (inactive) | -0.617 | 1.07 (inactive) | 0.981 (inactive) | 0.992
C=C(C(=O)CC[C@H](OC(=O)c1ccccc1-c1ccccc1C(=O)O)c1ccc(OCCO)cc1)C(C)C | -0.0716 (inactive) | 0.235 | 11.6 (active) | 1.77 (inactive) | 2.09 (inactive) | 0.92 (inactive) | -0.154 | 0.357 (inactive) | -0.446 (inactive) | -2.12
CCOC(=O)C1=CC[C@@H](c2ccccc2)N(S(=O)(=O)c2ccc(C)cc2)[C@@H]1C#N | 0.49 (inactive) | 0.082 | 4.46 (inactive) | 0.804 (inactive) | 0.0758 (inactive) | 1 (inactive) | -0.268 | 0.224 (inactive) | -0.615 (inactive) | -0.14
Cc1ccc(N2C(=O)c3ccccc3[C@@H](C(=O)NCCN3CCOCC3)[C@@H]2c2ccc(CO)cc2)nc1 | 0.279 (inactive) | -0.303 | 0.443 (inactive) | -0.229 (inactive) | -0.319 (inactive) | 0.155 (inactive) | -0.334 | 0.335 (inactive) | -0.36 (inactive) | -1.86
C=C(COC)C(=O)CC[C@@H](OC(=O)c1ccccc1-c1ccccc1C(=O)O)c1ccccc1OCCO | -0.564 (inactive) | -0.103 | 5.01 (inactive) | 0.281 (inactive) | 1.03 (inactive) | -0.209 (inactive) | -0.813 | 0.26 (inactive) | -0.182 (inactive) | -0.933
CC(C)c1ccc(NN2C(C(O)C3CCCCC3)C=CC3C(=O)N(c4ccccc4)C(=O)C32)cc1 (stereo not given) | -0.78 (inactive) | 0.368 | 3.29 (inactive) | 1.71 (inactive) | 0.215 (inactive) | 1.37 (inactive) | -0.996 | -1.69 (inactive) | -2.75 (inactive) | -2.44
COc1ccc([Si](C)(C)[C@H]2[C@H](CC(=O)N(CCO)Cc3ccccc3)O[C@@]3(C(=O)N(Cc4ccc(N5C(=O)c6cccc7cccc5c67)cc4)c4ccccc43)[C@@H]2C)cc1 | -0.263 (inactive) | 0.542 | 15.2 (active) | 3.52 (inactive) | 1.24 (inactive) | 1.48 (inactive) | 0.294 | 1.52 (inactive) | 0.695 (inactive) | 2.88
CC[C@@H](O[Si](C#C[Si](C(C)C)(C(C)C)C(C)C)(C(C)C)C(C)C)c1cn([C@H](C)c2ccccc2)nn1 | 0.854 (inactive) | -0.0601 | 0.4 (inactive) | 0.209 (inactive) | -0.969 (inactive) | 0.582 (inactive) | -0.711 | -0.0103 (inactive) | -0.507 (inactive) | 0.0572
COc1cccc(C)c1NC(=O)O[C@H]1[C@H](OC(=O)Nc2ccccc2-c2ccccc2)[C@@H](OC(=O)Nc2ccccc2-c2ccccc2)[C@@H](OC)O[C@@H]1CO | -1.33 (inactive) | 0.406 | 2.54 (inactive) | 1.13 (inactive) | -0.857 (inactive) | 0.937 (inactive) | -0.338 | -3.62 (inactive) | -1.2 (inactive) | -1.72
COC(=O)C(CC#Cc1ccc2c(c1)[C@]1(C(=O)N2)[C@H](C(=O)N2CCCCCCC2)[C@H]2C(=O)O[C@H](c3ccccc3)[C@H](c3ccccc3)N2[C@@H]1c1ccc(OCCO)cc1)C(=O)OC | -0.215 (inactive) | 3.14 | 13.7 (active) | 2.51 (inactive) | -5.71 (inactive) | 0.588 (inactive) | -0.779 | 0.985 (inactive) | 0.827 (inactive) | 1.6
C=C(COC)/C(=C/C[C@@H](OC(=O)c1ccncc1)c1ccccc1OCCO)c1cnc2ccccc2c1 | 0.588 (inactive) | 0.333 | 25.7 (active) | 11.5 (active) | 0.518 (inactive) | 1.09 (inactive) | 0.261 | 0.0701 (inactive) | 0.217 (inactive) | -1.13
COCCOC(=O)N1C(=O)[C@@]2(c3cc(C#CCNC(N)=O)ccc31)[C@H](C(=O)Nc1nc3ccccc3s1)[C@H]1C(=O)O[C@H](c3ccccc3)[C@H](c3ccccc3)N1[C@@H]2c1ccc(O)cc1 | -0.614 (inactive) | 0.317 | 1.1 (inactive) | 0.476 (inactive) | -0.385 (inactive) | 1.05 (inactive) | 0.637 | 0.95 (inactive) | -1.12 (inactive) | 0.142
CCCCN1CC=CC23O[C@@H]4/C=C\CCC(C)OC(=O)C4[C@H]2C(=O)N(CCO)[C@@H]3C1=O (stereo not given in full) | 1.36 (inactive) | -0.386 | 2.6 (inactive) | 0.254 (inactive) | 0.336 (inactive) | 0.479 (inactive) | 0.7 | 1.01 (inactive) | 0.416 (inactive) | 2.29
CC(CO)N1C(=O)[C@@H]2[C@H]3C(=O)OCC=C[C@H]3OC23C=CCN(c2ccc4ccccc4c2)C(=O)[C@@H]13 (stereo not given in full) | -0.855 (inactive) | 0.0927 | 0.201 (inactive) | 0.0537 (inactive) | 0.162 (inactive) | -0.0627 (inactive) | -0.409 | 0.405 (inactive) | 0.512 (inactive) | 1.79
COc1ccc(C(=O)Nc2cccc(CN3C(=O)[C@]4(O[C@H](CC(=O)N(CCO)Cc5ccccc5)[C@@H]([Si](C)(C)c5ccc(OC)cc5)[C@@H]4C)c4ccccc43)c2)cc1 | 0.556 (inactive) | 0.0892 | 4.41 (inactive) | 0.614 (inactive) | 0.0064 (inactive) | 0.795 (inactive) | 0.805 | 0.936 (inactive) | 0.871 (inactive) | 3.51
C=CCNC(=O)[C@@H]1[C@H]2C(=O)O[C@H](c3ccccc3)[C@H](c3ccccc3)N2[C@H](c2ccc(OCCO)cc2)[C@@]12C(=O)Nc1ccc(C#CC3=CCCCC3)cc12 | -0.874 (inactive) | -0.21 | 2.81 (inactive) | 1.98 (inactive) | -0.306 (inactive) | 1.87 (inactive) | -0.474 | 1.38 (inactive) | -0.894 (inactive) | 1.56
CC1CC/C=C\[C@H]2OC34C=CCN(CCN5CCOCC5)C(=O)[C@H]3N(C(CO)C(C)C)C(=O)[C@@H]4C2C(=O)O1 (stereo not given in full) | -0.481 (inactive) | -0.247 | 1.94 (inactive) | -0.184 (inactive) | 0.927 (inactive) | 0.233 (inactive) | -0.69 | 1.13 (inactive) | -0.728 (inactive) | 1.91
Cc1ccc(S(=O)(=O)N2[C@@H](c3ccccc3)C(C(=O)O)=C[C@H]2C(C)(C)C)cc1 | -0.576 (inactive) | -0.0318 | 0.386 (inactive) | 0.0156 (inactive) | 0.136 (inactive) | 0.61 (inactive) | -0.222 | 0.384 (inactive) | -0.539 (inactive) | -0.36
